For 33 compounds, residual activity results are on record in ChEMBL document CHEMBL2218924, “A broad activity screen in support of a chemogenomic map for kinase signalling research and drug discovery” (Biochem J, 2013).

As usually defined, the residual activity is the signal under treatment as a percentage of the control signal.

Molecules are shown by their SMILES.

The first assay deals with T1, Protein kinase C epsilon type (Homo sapiens) (UniProt Q02156).
T1 sequence (whole entry): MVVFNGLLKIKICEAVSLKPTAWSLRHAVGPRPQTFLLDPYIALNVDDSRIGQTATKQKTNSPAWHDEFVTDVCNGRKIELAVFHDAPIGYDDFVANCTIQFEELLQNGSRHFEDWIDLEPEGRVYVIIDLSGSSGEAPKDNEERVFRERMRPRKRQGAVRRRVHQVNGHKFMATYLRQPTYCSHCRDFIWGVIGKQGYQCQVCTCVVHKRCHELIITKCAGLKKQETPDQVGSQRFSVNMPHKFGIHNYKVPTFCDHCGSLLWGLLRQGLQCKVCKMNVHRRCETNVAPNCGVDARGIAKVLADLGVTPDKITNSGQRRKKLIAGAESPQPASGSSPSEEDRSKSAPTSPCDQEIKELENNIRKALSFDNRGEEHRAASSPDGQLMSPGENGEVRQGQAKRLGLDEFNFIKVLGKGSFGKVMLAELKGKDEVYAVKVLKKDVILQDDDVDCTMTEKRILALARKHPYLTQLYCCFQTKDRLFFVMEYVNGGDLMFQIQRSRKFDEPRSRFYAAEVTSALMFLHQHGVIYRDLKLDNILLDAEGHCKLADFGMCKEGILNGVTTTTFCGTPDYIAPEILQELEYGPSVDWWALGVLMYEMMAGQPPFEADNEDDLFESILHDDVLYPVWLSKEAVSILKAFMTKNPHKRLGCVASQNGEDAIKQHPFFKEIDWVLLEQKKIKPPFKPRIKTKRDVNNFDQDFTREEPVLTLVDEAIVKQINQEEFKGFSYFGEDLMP
Conditions: at 1 µM.
As to `CN(C)S(=O)(=O)c1ccc2c(c1)/C(=C/c1cc3c([nH]1)CCCC3)C(=O)N2`, the residual activity turned out to be 98%.

In the case of `Cn1sc(=O)n(Cc2ccccc2)c1=O`, the residual activity was 88%.

For `NCCNc1ncc(C(N)=O)c(Nc2cccc(C(F)(F)F)c2)n1`, the residual activity worked out at 77%.

On to `CC(C)(C)n1nc(Cc2cccc3ccccc23)c2c(N)ncnc21`, for which the residual activity worked out at 91%.

For `NC(=O)Nc1sc(-c2ccc(F)cc2)cc1C(N)=O`, the residual activity came out at 102%.

Regarding `O=c1cc(N2CCNCC2)oc2c(-c3ccccc3)cccc12`, the residual activity came to 93%.

Consider `O=c1cc(N2CCOCC2)oc2c1ccc1ccccc12`, for which the residual activity is 87%.

For the compound `CC(C)c1nn(-c2c(Cl)cccc2Cl)c2nc(Cc3ccc(OCCO)cc3)[nH]c(=O)c12`, the residual activity is 99%.

In the case of `O=C(NC(NC(=S)Nc1ccc(F)c([N+](=O)[O-])c1)C(Cl)(Cl)Cl)C(c1ccccc1)c1ccccc1` (configuration not stated), the residual activity was 84%.

Consider `CSc1nc(-c2ccc(F)cc2)c(-c2ccnc(NC(C)c3ccccc3)c2)[nH]1` (configuration not stated), for which the residual activity is 125%.

As to `Oc1cccc(-c2nc(N3CCOCC3)c3oc4ncccc4c3n2)c1`, the residual activity amounted to 91%.

Turning to `COc1ccc2c(c1)c(C1=C(c3c[nH]c4ccccc34)C(=O)NC1=O)cn2CCCN(C)C`, the residual activity worked out at 3%.

Turning to `O=C1NC(=O)C(c2cn(CCCn3ccnc3)c3ccccc23)=C1Nc1ccccc1`, the residual activity was found to be 21%.

Regarding `O=C(Nc1nc2ccccc2n1CCN1CCOCC1)c1cccc([N+](=O)[O-])c1`, the residual activity amounted to 86%.

As for `CC(C)N(CCC(=O)c1ccc2ccccc2c1)Cc1ccccc1`, the residual activity worked out at 83%.

Take `CCOC(=O)c1c(C)[nH]c(/C=C2\C(=O)Nc3ccccc32)c1C`: the residual activity worked out at 83%.

With `Nc1ncnc2c1cnn2-c1ccccc1`, the residual activity came out at 80%.

With `CC(C)[C@H](CO)Nc1nc(Nc2cc(N)cc(Cl)c2)c2ncn(C(C)C)c2n1`, the residual activity was found to be 100%.

Consider `Nc1ncnc2c1c(-c1ccc(Oc3ccccc3)cc1)cn2C1CCCC1`, for which the residual activity turned out to be 84%.

As to `Cc1cc(C)c(/C=C2\C(=O)Nc3ccccc32)[nH]1`, the residual activity came to 82%.

For `COc1cc2nccc(Oc3ccc(NC(=S)NC(=O)c4ccccc4C)cc3)c2cc1OC`, the residual activity was found to be 85%.

For `O=C(c1ccccc1)c1ccc(N2CCOCC2)cc1O`, the residual activity was determined as 89%.

`Nc1ncnc2[nH]nc(Nc3ccc(F)cc3)c12`: the residual activity was found to be 123%.

As for `O=C1NC(=O)C(c2c[nH]c3ccccc23)=C1c1c[nH]c2ccccc12`, the residual activity was 63%.

Turning to `O=C1Nc2ccc(Cl)cc2/C1=C/c1cc(Cl)c(O)c(Cl)c1`, the residual activity was 87%.

`COc1ccc(Cl)cc1NC(=O)Nc1cc(C)nc2ccccc12`: the residual activity amounted to 82%.

Consider `COc1ccc(-c2cnc3c(-c4ccsc4)cnn3c2)cc1`, for which the residual activity is 86%.

As for `O=C1NC(=O)c2c1c1c3ccccc3[nH]c1n1cncc21`, the residual activity stood at 105%.

Turning to `O=C1C(Cl)=C(N2C(=O)CCC2=O)C(=O)c2ccccc21`, the residual activity turned out to be 90%.

Turning to `CCCC(=O)Oc1ccc2[nH]c(C(=O)c3cc4ccccc4[nH]3)cc2c1`, the residual activity stood at 85%.

Turning to `O=C(O)/C=C/c1cc(Br)c(Br)c(Br)c1Br`, the residual activity is 104%.

The target of another assay is T1, Protein kinase C epsilon type (Homo sapiens). Conditions: at 10 µM.
On to `CN(C)S(=O)(=O)c1ccc2c(c1)/C(=C/c1cc3c([nH]1)CCCC3)C(=O)N2`, for which the residual activity worked out at 85%.

With `Cn1sc(=O)n(Cc2ccccc2)c1=O`, the residual activity amounted to 11%.

With `NCCNc1ncc(C(N)=O)c(Nc2cccc(C(F)(F)F)c2)n1`, the residual activity is 62%.

Consider `CC(C)(C)n1nc(Cc2cccc3ccccc23)c2c(N)ncnc21`, for which the residual activity was 100%.

With `NC(=O)Nc1sc(-c2ccc(F)cc2)cc1C(N)=O`, the residual activity came out at 94%.

On to `O=c1cc(N2CCNCC2)oc2c(-c3ccccc3)cccc12`, for which the residual activity amounted to 98%.

`O=c1cc(N2CCOCC2)oc2c1ccc1ccccc12`: the residual activity was determined as 87%.

Consider `O=S(=O)(NCCNC/C=C/c1ccc(Br)cc1)c1cccc2cnccc12`, for which the residual activity was found to be 76%.

Regarding `CC(C)c1nn(-c2c(Cl)cccc2Cl)c2nc(Cc3ccc(OCCO)cc3)[nH]c(=O)c12`, the residual activity was determined as 82%.

With `O=C(NC(NC(=S)Nc1ccc(F)c([N+](=O)[O-])c1)C(Cl)(Cl)Cl)C(c1ccccc1)c1ccccc1` (configuration not stated), the residual activity was 96%.

For the compound `CSc1nc(-c2ccc(F)cc2)c(-c2ccnc(NC(C)c3ccccc3)c2)[nH]1` (configuration not stated), the residual activity came to 101%.

`Oc1cccc(-c2nc(N3CCOCC3)c3oc4ncccc4c3n2)c1`: the residual activity amounted to 99%.

Regarding `COc1ccc2c(c1)c(C1=C(c3c[nH]c4ccccc34)C(=O)NC1=O)cn2CCCN(C)C`, the residual activity was 0%.

As to `O=S(=O)(c1cccc2cnccc12)N1CCCNCC1`, the residual activity was 69%.

For the compound `O=C1NC(=O)C(c2cn(CCCn3ccnc3)c3ccccc23)=C1Nc1ccccc1`, the residual activity was 3%.

`O=C(Nc1nc2ccccc2n1CCN1CCOCC1)c1cccc([N+](=O)[O-])c1`: the residual activity was 102%.

Take `CCOC(=O)c1c(C)[nH]c(/C=C2\C(=O)Nc3ccccc32)c1C`: the residual activity worked out at 88%.

On to `Nc1ncnc2c1cnn2-c1ccccc1`, for which the residual activity was determined as 101%.

Consider `CC(C)[C@H](CO)Nc1nc(Nc2cc(N)cc(Cl)c2)c2ncn(C(C)C)c2n1`, for which the residual activity is 98%.

`Nc1ncnc2c1c(-c1ccc(Oc3ccccc3)cc1)cn2C1CCCC1`: the residual activity amounted to 84%.

On to `COc1cc2nccc(Oc3ccc(NC(=S)NC(=O)c4ccccc4C)cc3)c2cc1OC`, for which the residual activity came out at 88%.

On to `O=C(c1ccccc1)c1ccc(N2CCOCC2)cc1O`, for which the residual activity came out at 95%.

Take `Nc1ncnc2[nH]nc(Nc3ccc(F)cc3)c12`: the residual activity was determined as 112%.

Consider `O=C1NC(=O)C(c2c[nH]c3ccccc23)=C1c1c[nH]c2ccccc12`, for which the residual activity worked out at 21%.

With `O=C1Nc2ccc(Cl)cc2/C1=C/c1cc(Cl)c(O)c(Cl)c1`, the residual activity amounted to 97%.

Regarding `COc1ccc(Cl)cc1NC(=O)Nc1cc(C)nc2ccccc12`, the residual activity was determined as 97%.

As to `COc1ccc(-c2cnc3c(-c4ccsc4)cnn3c2)cc1`, the residual activity came to 100%.

Regarding `O=C1NC(=O)c2c1c1c3ccccc3[nH]c1n1cncc21`, the residual activity is 94%.

Regarding `O=C1C(Cl)=C(N2C(=O)CCC2=O)C(=O)c2ccccc21`, the residual activity came to 26%.

As for `CCCC(=O)Oc1ccc2[nH]c(C(=O)c3cc4ccccc4[nH]3)cc2c1`, the residual activity is 93%.

With `O=C(O)/C=C/c1cc(Br)c(Br)c(Br)c1Br`, the residual activity came out at 102%.
